Source: article PMC4336329 (PLoS ONE, 2015)
Out of some 310,000 compounds screened, about 2,200 (0.71%) showed an effect of 50% or more. The effect is printed as a negative number. The list comes from a sample in which strong results are over-represented; it also holds similar structures and randomly drawn compounds.

The molecules below were run against human ether-à-go-go-related gene (hERG) potassium channel (human, UniProt Q12809) (assay: primary screen, population patch clamp on CHO cells stably expressing hERG; higher = less effect of the substance).
Chain of human ether-à-go-go-related gene (hERG) potassium channel (Q12809 whole entry, looked up): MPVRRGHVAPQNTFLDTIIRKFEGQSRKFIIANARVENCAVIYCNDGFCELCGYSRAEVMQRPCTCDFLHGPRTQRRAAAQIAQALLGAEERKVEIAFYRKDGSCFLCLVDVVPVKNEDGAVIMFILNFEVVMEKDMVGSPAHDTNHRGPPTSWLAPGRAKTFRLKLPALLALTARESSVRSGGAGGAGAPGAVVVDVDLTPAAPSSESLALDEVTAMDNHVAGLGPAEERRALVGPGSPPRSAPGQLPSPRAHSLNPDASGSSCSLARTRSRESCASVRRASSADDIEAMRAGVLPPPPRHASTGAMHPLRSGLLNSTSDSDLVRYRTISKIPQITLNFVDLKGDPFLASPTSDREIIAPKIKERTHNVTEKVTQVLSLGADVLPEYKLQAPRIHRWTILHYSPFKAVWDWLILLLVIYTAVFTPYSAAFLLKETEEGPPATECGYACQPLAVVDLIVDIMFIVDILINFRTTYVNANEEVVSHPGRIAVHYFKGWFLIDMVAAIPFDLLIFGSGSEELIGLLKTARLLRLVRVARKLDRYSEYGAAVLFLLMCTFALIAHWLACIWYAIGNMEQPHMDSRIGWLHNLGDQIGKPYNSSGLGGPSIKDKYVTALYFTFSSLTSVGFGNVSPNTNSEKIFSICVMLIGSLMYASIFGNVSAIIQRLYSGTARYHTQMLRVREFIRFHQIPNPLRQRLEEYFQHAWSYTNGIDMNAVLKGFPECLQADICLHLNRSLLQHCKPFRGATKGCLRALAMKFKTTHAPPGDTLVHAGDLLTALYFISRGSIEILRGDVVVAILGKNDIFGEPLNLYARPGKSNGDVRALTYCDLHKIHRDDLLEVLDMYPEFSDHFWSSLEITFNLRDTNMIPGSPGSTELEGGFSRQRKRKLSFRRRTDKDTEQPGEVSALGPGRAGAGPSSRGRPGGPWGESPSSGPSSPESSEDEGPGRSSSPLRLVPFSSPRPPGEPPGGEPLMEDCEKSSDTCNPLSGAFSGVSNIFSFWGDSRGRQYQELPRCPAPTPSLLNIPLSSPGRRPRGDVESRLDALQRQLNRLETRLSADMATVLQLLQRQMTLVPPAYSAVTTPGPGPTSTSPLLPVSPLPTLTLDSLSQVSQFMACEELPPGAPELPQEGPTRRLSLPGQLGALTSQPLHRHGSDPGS

Structure (SMILES)	hERG current change (%, negative = inhibition) at 1uM
CCOC(=O)C1(Cc2ccc(Cl)cc2)CCN(C(C)CCn2cccn2)CC1 (stereo not drawn)	-87.1%
COc1nc(N(C)S(=O)(=O)c2ccc(C)cc2)nc(C)c1Br	16.5%
Cc1c(C(=O)O)c(-c2ccccc2)nn1-c1ccccc1	10.8%
O=C(CSc1nc(=O)n2ccccc2n1)N1CCC(Cc2ccccc2)CC1	-27.4%
COc1ccc(F)cc1C(=O)C1CCCN(C(=O)C2=C(C)OCCO2)C1 (stereo not drawn)	14.5%
O=C(c1ccco1)N1CCN(Cc2nnc(-c3cccc(Cl)c3)o2)CC1	-13.8%
O=C(c1cc2nc(-c3ccco3)cc(C(F)(F)F)n2n1)N1CCCc2ccccc21	16.9%
CCOc1ccc(NC(=O)CNC(=O)c2ccc(OC)c(OC)c2)cc1	5.55%
Cc1sc2nc[nH]c(=O)c2c1-c1ccc(F)cc1	17.2%
Cc1cc(C)c[n+](-c2nc3ccccc3nc2[N-]S(=O)(=O)c2cccs2)c1	2.45%
N#Cc1c(N)n(CCOC(=O)c2cccc([N+](=O)[O-])c2)c2nc3ccccc3nc12	13.1%
O=S(=O)(CC(CN1CCCCC1)N1CCCCC1)c1ccccc1 (stereo not drawn)	6.73%
Cc1ccc(CNC(=O)c2cnccn2)cc1	11.4%
CCC(C)(C)c1ccc(OCCCC[n+]2cccc(C)c2C)c(C(C)(C)CC)c1.[Br-]	-52.7%
COc1ccc(/C=C/CN2CCN(Cc3ccccc3)C(CCO)C2)cc1 (stereo not drawn)	-28.9%
COc1ccc(CN(C)C(=O)c2cc(S(=O)(=O)N3CCCCCC3)ccc2OC)cc1OC	4.44%
CCOC(=O)[C@H]1[C@H]2COc3ccc(OC)cc3[C@@H]2N2C(=O)c3cc(OC)c(OC)cc3NC(=O)[C@@]12C	5.4%
COc1cccc(NC(=O)c2cc3c(=O)n4ccccc4nc3n(CC(C)C)c2=N)c1	-87.5%
CCNc1nc(SCC(=O)OC)nc(N(C)C)n1	-1.18%
COc1ccc(CC(=O)NCC2CCCN(Cc3cccc(C(F)(F)F)c3)C2)cc1 (stereo not drawn)	5.75%
Fc1cccc(Cl)c1Cn1nnc2c(N3CCC4(CC3)OCCO4)ncnc21	13.7%
CN(C)CCNC(=O)/C(=C/c1ccc(-c2ccc(Cl)cc2)o1)NC(=O)c1ccccc1	-82%
COc1ccc(C)cc1NC(=O)CCN1CCN(C/C=C/c2ccccc2)CC1	-70.9%

Structure (SMILES)	hERG current change (%, negative = inhibition) at 1uM
COc1ccc(-c2cc3ccccc3n2CC(O)CN2CCCCC2)cc1.O=C(O)C(=O)O (stereo not drawn)	-74.6%
CCOCCCN(C)C1CCN(C(=O)c2oc3ccccc3c2NC(=O)c2ccc(F)cc2)CC1	-85.6%
Cc1cc(N2CCN(C/C=C/c3ccccc3)CC2)n2ncnc2n1	-52.2%
O=C(CSc1ccc(-c2cccnc2)nn1)N1CCCCC1	14.1%
O=C(c1ccc(C(F)(F)F)cc1)N1CCCCC1	-4.21%
Cl.N=c1n(Cc2ccc(Cl)cc2)c2ccccc2n1CC(O)COc1ccccc1 (stereo not drawn)	-17.1%
O=C(Nc1ncn[nH]1)c1ccc([N+](=O)[O-])cc1[N+](=O)[O-]	18.3%
Cc1cc(N2CCN(S(=O)(=O)c3ccc4ccccc4c3)CC2)n2ncnc2n1	-48.4%
Clc1ccc(Oc2nc(N3CCOCC3)nc(N3CCOCC3)n2)c(C2CCCCC2)c1	10.6%
COc1ccc(C2=NN(C(=O)CSc3nnc(C)c(=O)n3N)C(c3ccco3)C2)cc1 (stereo not drawn)	-0.0705%
NS(=O)(=O)c1ccc(CNC(=O)c2cc(-c3cccnc3)nc3ccccc23)cc1	14.6%
CCOc1ccccc1-n1c(SCC(=O)Nc2nccs2)nnc1-c1ccoc1C	11.5%
Cn1c(CCN2CCN(c3ccccn3)CC2)nc2cc(NC(=O)COc3ccc(Cl)cc3)ccc21	0.879%
Cc1ccccc1N1CCN(C2CCCN(C(=O)c3cc(CC(C)C)nn3C)C2)CC1 (stereo not drawn)	5.95%
O=C(O)c1ccc(SCc2cnc(Cl)s2)cc1	-79.6%
COc1ccc(/C=N/NC(=O)c2ccncc2)cc1CN1CCN(c2ccc(F)cc2)CC1	-54.2%
COCCn1c(=NC(=O)c2cccs2)sc2cc(NC(C)=O)ccc21	0.283%
O=C(N/C(=C/c1cn(-c2ccccc2)nc1-c1ccccc1)C(=O)N1CCOCC1)c1ccc(Cl)cc1Cl	24.2%
COc1ccc(OCc2cc(C(=O)NCC(C)(C)N3CCOCC3)no2)c(Cl)c1	0.582%
CCC(C)NS(=O)(=O)c1ccc(NC(C)=O)cc1 (stereo not drawn)	11.2%
COc1ccc(CN2CCC(n3nccc3NC(=O)C3CC3)CC2)cc1O	-18.7%
Cn1cccc1C(=O)NCC(c1ccc(F)cc1)N1CCOCC1 (stereo not drawn)	5.02%
